Records with an inconclusive call do not appear. The source made the active and inactive calls. The call rests on the fitted dose curve; in most records, active means well fitted inhibition curve with a large enough effect; inconclusive means small, poorly fitted or top-dose-only effect; inactive means flat fitted curve, though single readings scatter.
system: astro; assay: Drug repurposing screens with cells derived from glioblastoma tumor samples (AID 1345199); details: viability, ATP luminescence, 48 h; series mostly up to 45.9 µM; activity, negative = cell killing: at the top concentration; further: nearly all actives have a fitted effect of over 40% in size
Method in brief: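 Primary testing used CD133+ neurospheres from four GBM patients, seven concentrations, 48 h exposure and ATP-based viability; confirmation added three slower-growing patient lines.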
On the % scale 0 is the no-effect control and ±100 the full control effect; potency means the concentration at half of the fitted maximal effect.

Structure (SMILES) | Potency | activity, negative = cell killing
CCCCCCOc1ccc(C(=N)N(CCCC)CCCC)c2ccccc12 | 17.8 µM (active) | –
CCCCCCCCCCCCCC[n+]1ccc(C)cc1 | 3.16 µM (active) | –
Cc1cc(C(=O)NNCc2ccccc2)no1 | – | -7.86% [at 21.2 µM] (inactive)
CCCCCCCCCCCCCCCC(=O)OCC(COC(=O)CCCCCCCCCCCCCCC)OC(=O)CCCCCCCCCCCCCCC | – | -9.96% (inactive)
COC(F)(F)C(Cl)Cl | – | -18.9% (inactive)
Cc1cn([C@H]2C[C@H](O)[C@@H](CO)O2)c(=O)[nH]c1=O | – | 4.13% (inactive)
